# Laboratory results published in PubChem BioAssay (EPA / NIEHS).
# Calls of active or inactive are those of the source. The calls were made as follows: active = hit-call score of the fitted dose curve at least 0.9, where 1 is the maximum; inactive = score below 0.9.
# Read-out: Cyclin D2 (CCND2), CCND2 (gene 894)
# Assay: LTEA_HepaRG_CCND2: Life Technologies and Expression Analysis (LTEA) Assay for Cyclin D2 (CCND2) using HepaRG (AID 2283449);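 also: CCND2 transcript measured by TaqMan qRT-PCR and normalised to three housekeeping genes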
# Conditions: mRNA level, 48 h; actives raise or lower the signal
# Procedure: LTEA_HepaRG is a cell based, multiplexed-readout assay that uses HepaRG, a human liver cell line, with measurements taken at 48 hours after chemical dosing on a 96-well plate.LTEA_HepaRG_CCND2 is one of 102 assay component(s) measured in the LTEA HepaRG cell culture assay. It is a marker of Cell proliferation, survival, death.Data from the assay component LTEA_HepaRG_CCND2 was analyzed into 1 endpoint. This assay endpoint, LTEA_HepaRG_CCND2, was analyzed with bidirectional fitting relative to DMSO as the negative control and baseline of activity. Using a type of inducible reporter, measures of mRNA induction for gain or loss-of-signal activity can be used to understand regulation of transcription factor activity. To generalize the intended target to other relatable targets, this assay endpoint is annotated to the cell cycle intended target family, where the subfamily is Cell proliferation, survival, death.
# A total of 1060 chemcials from the ToxCast library were tested in eight-point concentration-response experiments. Cell culture and cytotoxicity assays were conducted at Thermo Fisher Scientific's Custom Services facility (Madison, WI). A single lot of human HepaRG cells (Thermo Fisher Scientific, Frederick, MD) was used for the cell culture experiments. 96-well format collagen type I coated plates of human HepaRG cells were prepared using established methods. Briefly, cryopreserved HepaRG cells were thawed, plated at a density of approximately 100,000 cells/well in HepaRG Thaw, Plate, and General Purpose media (HPRG770, Thermo Fisher Scientific), and incubated for 48 hours. 0.5% DMSO was selected as vehicle control to balance the requisite need of DMSO in HepaRG cultures to maintain differentiation (for example, baseline metabolism, proportions of hepatocytes vs. cholangiocytes), while enabling further hepatic receptor pathway activation (for example, PXR and CAR) in response to chemical exposure. 48 hours after plating, the culture medium was replaced with HepaRG Serum-Free Incudtion Media. Cells were exposed to each test chemical in duplicate and maintained in CO2 incubators for another 48 hours. Chemical plates were thawed to room temperature and 200x concentrations of treatment groups were prepared. 8-point conentration-reponse curves were made with the highest exposure at 100 uM, followed by half-log dilutions, all in 0.5% DMSO. Each test plate contained variouse controls, induction positive controls (1mM phenobarbital), cytotoxicity positive controls ([…] aflatoxin B1), vehicle controls (0.5% DMSO), and total lysis controls (0.5% DMSO). Cell morphology images were taken using an Essen IncuCyte FLR automated microscope, with six 96-well plates imaged in about 24 minutes. Images were captured and exported and JPEG files. Spent culture media was transfered to black-well plates for the LDH assay, and remaining media was sorted at -80 C for later use. Cells were treated with RLT buffer and frozen until shipped for gene expression analysis. Total RNA was isolated from the cell suspension in 75 uL of Buffer RLT (Qiagen, Germantown, MD 20874) by Quintiles/Expression Analysis (Durham, NC) using a custom isolation procedure. Total RNA from each plate well was transferred to a preamplification plate. Fluidigm's 96.96 Dynamic ArrayTM (Fluidigm, Amsterdam, the Netherlands) technology was used for gene expression analyses by quantitative reverse transcription polymerase chain reaction (qRT-PCR, performed by Quintiles/Expression Analysis, Durham, NC)89. Standard TaqManTM Assays (Applied Biosystems/ThermoFisher Scientific, Foster City, CA) were used to assess the expression of 93 genes selected based on their selectivity and sensitivity to important hepatic receptors known to be modulated by environmental chemicals; importance in human hepatocyte functionality; and hepatotoxicity. […]
SMILES,outcome,AC50
CSC(=O)c1c(C(F)F)nc(C(F)(F)F)c(C(=O)SC)c1CC(C)C,inactive,
COC(=O)NC(=S)Nc1ccccc1NC(=S)NC(=O)OC,inactive,
CCNP(=S)(OC)O/C(C)=C/C(=O)OC(C)C (stereo not given),inactive,
CC1(C)CON(Cc2ccccc2Cl)C1=O,inactive,
CCOc1cc(C(C)(C)C)ccc1C1COC(c2c(F)cccc2F)=N1 (stereo not given),inactive,
CC(C)Nc1nc(Cl)nc(NC(C)C)n1,inactive,
CN=C=S,inactive,
CC(C)N1C(=O)c2ccccc2NS1(=O)=O,inactive,
O=C(Nc1ccccc1-c1ccc(Cl)cc1)c1cccnc1Cl,inactive,
CCCCC(C#N)(Cn1cncn1)c1ccc(Cl)cc1 (stereo not given),inactive,
COP(=S)(OC)Oc1ccc([N+](=O)[O-])c(C)c1,inactive,
CS(=O)(=O)c1ccc(C(=O)C2C(=O)CCCC2=O)c([N+](=O)[O-])c1,inactive,
COC(=O)c1c(C(F)F)nc(C(F)(F)F)c(C2=NCCS2)c1CC(C)C,inactive,
CCC(C)n1c(=O)[nH]c(C)c(Br)c1=O (stereo not given),inactive,
Cc1c(COC(=O)[C@@H]2[C@H](/C=C(\Cl)C(F)(F)F)C2(C)C)cccc1-c1ccccc1,inactive,
Cc1cnc(C2=NC(C)(C(C)C)C(=O)N2)c(C(=O)O)c1 (stereo not given),inactive,
Nc1c(Cl)c(Cl)nc(C(=O)O)c1Cl,inactive,
CNC(=O)Oc1cccc2ccccc12,,0.0193 µM (active)
Cn1c(-c2ccccc2)cc(-c2ccccc2)[n+]1C,inactive,
CCOc1nc(C(Cl)(Cl)Cl)ns1,,1.11 µM (active)

SMILES,outcome,AC50
Cc1nc(N(C)C)nc(OC(=O)N(C)C)c1C,inactive,
COc1cc(Cl)c(OC)cc1Cl,inactive,
COP(=S)(OC)SCn1nnc2ccccc2c1=O,inactive,
N#Cc1c(Cl)cccc1Cl,inactive,
Clc1cccc(C(Cl)(Cl)Cl)n1,inactive,
CCN(CC)c1nc(C)cc(OP(=S)(OC)OC)n1,inactive,
C=C(C)CN(CC)c1c([N+](=O)[O-])cc(C(F)(F)F)cc1[N+](=O)[O-],inactive,
CC(C)N1C(=O)N(c2ccccc2)CSC1=NC(C)(C)C,inactive,
Nc1c(Cl)c(F)nc(OCC(=O)O)c1Cl,inactive,
O=c1n(Cl)c(=O)n(Cl)c(=O)n1Cl,inactive,
CC1(C)C(C=C(Cl)Cl)C1C(=O)OC(C#N)c1cccc(Oc2ccccc2)c1 (stereo not given),inactive,
COP(=O)(OC)O/C(C)=C/C(=O)N(C)C,inactive,
CCN(CC)C(=O)C(C)Oc1cccc2ccccc12 (stereo not given),inactive,
C=CCOC(=O)C(C)(C)OC(=O)c1cc(-n2c(=O)cc(C(F)(F)F)n(C)c2=O)ccc1Cl,inactive,
COCc1cnc(C2=NC(C)(C(C)C)C(=O)N2)c(C(=O)O)c1 (stereo not given),inactive,
CO/N=C(/C1=NOCCO1)c1ccccc1Oc1ncnc(Oc2ccccc2Cl)c1F,inactive,
N#CN=C1SCCN1Cc1ccc(Cl)nc1,inactive,
CCCN(CC)CC1COC2(CCC(C(C)(C)C)CC2)O1 (stereo not given),inactive,
Nc1cnn(-c2ccccc2)c(=O)c1Cl,inactive,
CC(C)=CC1C(C(=O)OCc2coc(Cc3ccccc3)c2)C1(C)C (stereo not given),inactive,
